About 83,000 compounds went through this panel and 20% of them were active in at least one assay; those are over-represented in the sample as a whole.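 Activity criterion: percent growth below 10, measured after cells in 96-well plates were exposed to a single compound concentration for 48 hours.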 Activity calls are given as the source filed them.
Key:
Experiment in all cases: NCI-60 one-dose screen, 48 h (100 = growth as untreated, 0 = no growth, -100 = all killed)
Details in all cases: 10 µM unless noted
HCT-15 colon = test system: HCT-15 colon
SNB-75 CNS = test system: SNB-75 CNS
SNB-19 CNS = test system: SNB-19 CNS
U251 CNS = test system: U251 CNS
PC-3 prostate = test system: PC-3 prostate
SK-MEL-5 melanoma = test system: SK-MEL-5 melanoma
UACC-62 melanoma = test system: UACC-62 melanoma
LOX IMVI melanoma = test system: LOX IMVI melanoma
SK-MEL-28 melanoma = test system: SK-MEL-28 melanoma
SK-MEL-2 melanoma = test system: SK-MEL-2 melanoma
EKVX NSCLC = test system: EKVX NSCLC
SN12C renal = test system: SN12C renal
UO-31 renal = test system: UO-31 renal
TK-10 renal = test system: TK-10 renal
ACHN renal = test system: ACHN renal
CAKI-1 renal = test system: CAKI-1 renal
A498 renal = test system: A498 renal
CCRF-CEM leukemia = test system: CCRF-CEM leukemia
MOLT-4 leukemia = test system: MOLT-4 leukemia

Measured: growth

NC(N)=Nc1ccc(Oc2cccc(Nc3ccc(Br)c(C(F)(F)F)c3)c2)cn1
inactive: SK-MEL-5 melanoma 16.9% | UO-31 renal 38.6%
active: HCT-15 colon -68.3% | SNB-75 CNS 9.31% | SNB-19 CNS -83.5% | U251 CNS -79.6% | PC-3 prostate -92% | UACC-62 melanoma -76.9% | LOX IMVI melanoma -87.6% | SK-MEL-28 melanoma -32.1% | SK-MEL-2 melanoma -45.1% | EKVX NSCLC -68.8% | SN12C renal -87.7% | TK-10 renal 7.85% | ACHN renal 1.96% | CAKI-1 renal -5.28% | A498 renal -25.1% | CCRF-CEM leukemia 0.633% | MOLT-4 leukemia -35.6%

CN1CCN(Cc2ccc(NC(=O)c3cncc(C#Cc4cnc5ccc(NCCCO)nn45)c3)cc2C(F)(F)F)CC1
inactive: SN12C renal 15.6%
active: HCT-15 colon 1.94% | SNB-75 CNS -70.8% | SNB-19 CNS -0.64% | U251 CNS -68% | PC-3 prostate -19.2% | SK-MEL-5 melanoma -87% | UACC-62 melanoma -14.1% | LOX IMVI melanoma -86.3% | SK-MEL-28 melanoma -21% | SK-MEL-2 melanoma -90.8% | EKVX NSCLC -3.09% | UO-31 renal -1.42% | TK-10 renal -28.7% | ACHN renal 3.14% | CAKI-1 renal -1.99% | A498 renal -98.8% | CCRF-CEM leukemia 6.66% | MOLT-4 leukemia 8.92%

Cc1ccc(C2=Nn3c(nnc3-c3ccccc3)SC2)cc1
inactive: HCT-15 colon 23% | SNB-19 CNS 31.4% | U251 CNS 25.5% | PC-3 prostate 35.2% | SK-MEL-5 melanoma 21.5% | UACC-62 melanoma 41.4% | LOX IMVI melanoma 49% | SK-MEL-28 melanoma 76.2% | EKVX NSCLC 39.3% | SN12C renal 47.5% | UO-31 renal 43.1% | TK-10 renal 48.3% | ACHN renal 52.1% | CAKI-1 renal 34.4% | CCRF-CEM leukemia 23.6% | MOLT-4 leukemia 44.4%
active: SNB-75 CNS -4.24% | SK-MEL-2 melanoma -14.8% | A498 renal -12.4%

CNC(=O)c1cc(-n2ccc3cc(NC(=O)Nc4ccc(N5CCOCC5)c(C(F)(F)F)c4)ccc32)ccn1
active: PC-3 prostate 4.72% | SK-MEL-5 melanoma 4.69%
inactive: HCT-15 colon 30.2% | SNB-75 CNS 17.1% | SNB-19 CNS 74.2% | U251 CNS 42% | UACC-62 melanoma 13.4% | LOX IMVI melanoma 13.3% | SK-MEL-28 melanoma 62.9% | SK-MEL-2 melanoma 68.8% | EKVX NSCLC 65.4% | SN12C renal 55.3% | UO-31 renal 35.2% | TK-10 renal 61.3% | ACHN renal 56.9% | CAKI-1 renal 41.3% | A498 renal 70.7% | MOLT-4 leukemia 13.8%

CCCCCc1ccc(S(=O)(=O)Nc2cccc(-c3csc(NC(=O)CCCCCN4CCN(CCO)CC4)n3)c2)cc1
inactive: HCT-15 colon 43.1% | SNB-75 CNS 98.5% | SNB-19 CNS 85.9% | U251 CNS 65.8% | PC-3 prostate 68.1% | SK-MEL-5 melanoma 66.1% | UACC-62 melanoma 87.6% | SK-MEL-28 melanoma 71.1% | SK-MEL-2 melanoma 105% | EKVX NSCLC 81% | SN12C renal 85.2% | UO-31 renal 88.4% | TK-10 renal 127% | ACHN renal 99.4% | CAKI-1 renal 95.3% | CCRF-CEM leukemia 46.7% | MOLT-4 leukemia 14.7%
active: LOX IMVI melanoma -60.3%

COc1cc(-c2nn(C(C)(C)C)cc2-c2ccnc(NCCCNS(=O)(=O)c3cccc(F)c3)n2)ccc1Cl
inactive: HCT-15 colon 63.7% | SNB-75 CNS 46.2% | SNB-19 CNS 93.4% | U251 CNS 88.3% | PC-3 prostate 51.3% | SK-MEL-5 melanoma 81.8% | UACC-62 melanoma 69.2% | LOX IMVI melanoma 67.2% | SK-MEL-28 melanoma 91.6% | SK-MEL-2 melanoma 85.8% | EKVX NSCLC 40.6% | SN12C renal 58.6% | UO-31 renal 42.9% | TK-10 renal 68.2% | ACHN renal 83.4% | CAKI-1 renal 25.7% | A498 renal 34.4% | MOLT-4 leukemia 44%

O=C(Nc1ccc(N=Cc2c(O)[nH]c3ccccc23)cc1)Nc1nccs1
active: A498 renal -7.94%
inactive: HCT-15 colon 29% | SNB-75 CNS 33.4% | SNB-19 CNS 31% | U251 CNS 42% | PC-3 prostate 68.6% | SK-MEL-5 melanoma 26.8% | UACC-62 melanoma 24.9% | LOX IMVI melanoma 35.1% | SK-MEL-28 melanoma 61.3% | SK-MEL-2 melanoma 62.1% | SN12C renal 68% | UO-31 renal 48.4% | TK-10 renal 75.7% | ACHN renal 40.7% | CAKI-1 renal 32.9% | MOLT-4 leukemia 32.2%

O=C(NNc1nc2cc(F)c(F)cc2n2c(CN3CC4CNCC4C3)ccc12)c1ncccn1 (stereo not drawn)
inactive: HCT-15 colon 19.8% | SNB-75 CNS 52.1% | SNB-19 CNS 29.9% | U251 CNS 17.3% | PC-3 prostate 17.6% | SK-MEL-28 melanoma 29.3% | SN12C renal 25.8% | UO-31 renal 13.6% | TK-10 renal 16.2% | ACHN renal 12.7% | A498 renal 18.7%
active: SK-MEL-5 melanoma -33.8% | UACC-62 melanoma -20.1% | LOX IMVI melanoma 1.73% | SK-MEL-2 melanoma 9.68%

O=C(CSc1nc2ccccc2c(=O)n1-c1ccc(Cl)cc1)N/N=C/c1ccc(N2CCCCC2)cc1
inactive: HCT-15 colon 67.8% | SNB-75 CNS 79.9% | SNB-19 CNS 43.2% | U251 CNS 50.6% | PC-3 prostate 78.6% | SK-MEL-5 melanoma 97.9% | UACC-62 melanoma 73.5% | LOX IMVI melanoma 43.5% | SK-MEL-2 melanoma 99.5% | EKVX NSCLC 82.1% | SN12C renal 62.4% | UO-31 renal 53% | TK-10 renal 103% | ACHN renal 17.4% | A498 renal 78.5% | CCRF-CEM leukemia 87%

O=C(CCn1c[n+](CC(=O)c2ccc(F)cc2)c2ccccc21)Nc1cccc2cccnc12
inactive: HCT-15 colon 106% | SNB-75 CNS 75.6% | SNB-19 CNS 71.1% | U251 CNS 79.3% | PC-3 prostate 63.4% | SK-MEL-5 melanoma 33.4% | UACC-62 melanoma 55.7% | LOX IMVI melanoma 84.6% | SK-MEL-28 melanoma 60.1% | SK-MEL-2 melanoma 81.7% | SN12C renal 94% | UO-31 renal 88.9% | TK-10 renal 107% | ACHN renal 95.7% | CAKI-1 renal 99.9% | A498 renal 130% | CCRF-CEM leukemia 68.3% | MOLT-4 leukemia 65.2%

COc1ccc(NC2=C(Cl)C(=O)c3nc(C)ccc3C2=O)cc1OC
active: LOX IMVI melanoma -3.09%
inactive: HCT-15 colon 82.3% | SNB-75 CNS 111% | SNB-19 CNS 94.6% | U251 CNS 106% | PC-3 prostate 70.6% | SK-MEL-5 melanoma 86.6% | UACC-62 melanoma 71.8% | SK-MEL-28 melanoma 102% | SK-MEL-2 melanoma 100% | EKVX NSCLC 50.8% | SN12C renal 90.5% | UO-31 renal 100% | TK-10 renal 149% | ACHN renal 95% | A498 renal 82.6% | CCRF-CEM leukemia 15.3% | MOLT-4 leukemia 69.8%

NS(=O)(=O)c1ccc(Nc2nc(SCC(=O)c3ccc(Cl)cc3)nc3c2CCCC3)cc1
inactive: HCT-15 colon 22.1% | SNB-75 CNS 85.8% | SNB-19 CNS 65.9% | U251 CNS 51.3% | SK-MEL-5 melanoma 65.8% | UACC-62 melanoma 48.2% | LOX IMVI melanoma 23.6% | SK-MEL-28 melanoma 68.5% | SK-MEL-2 melanoma 67% | EKVX NSCLC 47.8% | SN12C renal 25.6% | UO-31 renal 38% | TK-10 renal 86.6% | ACHN renal 42% | CAKI-1 renal 43.2% | A498 renal 61.1% | CCRF-CEM leukemia 41.1% | MOLT-4 leukemia 38.4%
